HTT ATP protect: protects HTT-Q103 PC12 cells, measured by ATP; PC12 HTT-Q103 induced, cytoprotection, ATP luminescence, 40 h; Potency, µM (top dose mostly 56.4 µM), for inactives: cytoprotection (ATP increase), actives largely listed as activators; 230,000 compounds, 0.14% hits; AID 1471; active = well fitted curve in the direction sought with a large enough effect; inconclusive = small, poorly fitted or top-dose-only effect, or another doubt; inactive = no such curve, though single readings can be large; an effect the other way counts as inactive or inconclusive; also: potency is read from the fitted curve at half-maximal effect; % of control where 0% means no effect; nearly all actives have a fitted effect of over 45% in size
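Rat PC12, Q103 Htt exon1-GFP fusion, ecdysone promoter; tebufenozide inducer 100 nM final; compound titration; qHTS, 1500 cells/well; ATPlite luminescent read.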
KDM4E inh: inhibitors of human JMJD2E histone demethylase; Potency, µM (top dose mostly 57.1 µM), for the others: top-dose activity change, negative = inhibition, usual class: inhibitors; JMJD2E catalytic domain, FDH-coupled NADH fluorescence (FDH is formaldehyde dehydrogenase); 230,000 compounds, 1.6% hits; AID 2147;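 also: potency is read from the fitted curve at half-maximal effect; 0% = wells with enzyme and -100% = buffer wells without enzyme; nearly all actives have a fitted effect of over 50% in size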
Target sequence (B2RXH2 1-337 limits assumed): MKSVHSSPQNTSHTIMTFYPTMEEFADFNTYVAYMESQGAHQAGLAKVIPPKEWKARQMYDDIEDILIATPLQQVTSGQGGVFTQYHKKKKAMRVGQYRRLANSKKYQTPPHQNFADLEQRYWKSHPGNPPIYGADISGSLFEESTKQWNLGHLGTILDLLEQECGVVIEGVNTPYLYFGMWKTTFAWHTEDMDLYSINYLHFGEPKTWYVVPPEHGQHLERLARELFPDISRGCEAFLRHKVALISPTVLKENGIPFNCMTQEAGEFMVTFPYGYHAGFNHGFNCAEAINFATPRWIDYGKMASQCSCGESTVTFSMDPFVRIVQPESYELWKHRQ
HttQ103 aggreg: inhibitors of mutant huntingtin aggregate formation in PC12 cells. PC12 HttQ103-GFP aggregates, Acumen cytometry, 40 h. Potency, µM (highest dose often 46.1 µM), for the others: top-dose activity change, negative = inhibition, actives largely listed as inhibitors. 220,000 compounds, 1.1% hits. AID 1688; active = well fitted curve in the direction sought with a large enough effect; inconclusive = small, poorly fitted or top-dose-only effect, or another doubt; inactive = no such curve, though single readings can be large; an effect the other way counts as inactive or inconclusive; also: potency is read from the fitted curve at half-maximal effect; % is scaled to controls: 0 for no effect and ±100 for the full control effect; nearly all actives have a fitted effect of over 60% in size
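Aggregate formation scored by laser-scanning cytometer (488 excitation, 500–530 emission) in lysed PC12 cells expressing Q103-GFP after 100 nM tebufenozide induction; library tested in dose series, with ATPLite reagent added in the multiplex.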
CBFb-RUNX1 inh: blocks binding between human CBF-beta and RUNX1; Q01196+Q13951; AlphaScreen CBFb-His/RUNX1-biotin binding, biochemical; Potency, µM (highest dose often 59.8 µM), inactives show at the top dose activity, negative = inhibition, hits mostly inhibitors; 230,000 tested, under 10 active; AID 1477; active = well fitted curve in the direction sought with a large enough effect; inconclusive = small, poorly fitted or top-dose-only effect, or another doubt; inactive = no such curve, though single readings can be large; an effect the other way counts as inactive or inconclusive; also: % of control where 0% means no effect
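His-tagged CBF-beta and biotinylated RUNX1 (30 nM each) were premixed 20 min at room temperature, exposed to compound for 15 min, then given nickel-chelate and streptavidin AlphaScreen beads (50 ng each). After 90 min, AlphaScreen signal was read.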
HPGD inh: inhibitors of human 15-hydroxyprostaglandin dehydrogenase (HPGD). P15428. purified HPGD, NADH fluorescence kinetic, PGE2 substrate. Potency, µM, without a hit: at the highest dose activity change, negative = inhibition, usual class: inhibitors. 150,000 compounds, 4.3% hits. AID 894; also: potency is read from the fitted curve at half-maximal effect; % is scaled to controls: 0 for no effect and ±100 for the full control effect
Target sequence (P15428 whole entry, looked up): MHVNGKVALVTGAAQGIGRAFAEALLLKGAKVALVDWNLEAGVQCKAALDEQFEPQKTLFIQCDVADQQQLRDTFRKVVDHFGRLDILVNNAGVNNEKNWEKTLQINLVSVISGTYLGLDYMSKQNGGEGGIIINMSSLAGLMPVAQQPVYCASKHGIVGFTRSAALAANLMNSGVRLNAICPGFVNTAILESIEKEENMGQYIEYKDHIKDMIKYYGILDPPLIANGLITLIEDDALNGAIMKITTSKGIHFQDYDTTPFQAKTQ
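NADH formation kinetics: reaction with 30 uM PGE2 and 1 mM NAD+ (final), 20 nM enzyme, Tris-HCl pH 8 with Tween 20, after 15 min compound preincubation at room temperature. Fluorescence change, last versus first of five reads.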
ALDH1A1 inh: inhibitors of human aldehyde dehydrogenase 1A1; Potency, µM (series often up to 75.3 µM), for the others: top-dose activity, negative = inhibition, usual class: inhibitors; Purified ALDH1A1, NADH fluorescence, propionaldehyde substrate; 220,000 compounds, 7.3% hits; P00352; AID 1030;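 also: potency is read from the fitted curve at half-maximal effect; plate controls were no enzyme wells and a reference inhibitor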
* marks the source's active call; other numbers are inactive results; [ ] = dose if it differs, or a comment. The list is not random: actives were taken first. Their share in the collection is about 9.8%. Unless noted, calls follow the shape of the dose curve; as a rule, active = well fitted inhibition curve with a large enough effect (not every such curve was filed as active); inconclusive = small, poorly fitted or top-dose-only effect, or another doubt; inactive = no such curve, though single readings can be large or run the other way.

What do the screens show for `COc1cc(/C=C2\CCCc3c2nc2ccccc2c3C(=O)O)cc(OC)c1O`?
HTT ATP protect: 1.0%[10 µM]; KDM4E inh: inconclusive; HttQ103 aggreg: -7.5%[9.22 µM]; CBFb-RUNX1 inh: 10.0%; ALDH1A1 inh: 14.1µM*

How did Cc1ccc(C(=O)NNC(=S)NC(=O)COc2ccccc2)cc1 do in these assays?
HTT ATP protect: -20.8%; KDM4E inh: -5.5%; HttQ103 aggreg: 0.0%; CBFb-RUNX1 inh: -0.3%; HPGD inh: -14.8%; ALDH1A1 inh: 17.8µM*

What do the screens show for `COc1cc(/C=N/N2C(=O)CSC2=S)ccc1O`?
HTT ATP protect: -0.3%; KDM4E inh: 3.4%; HttQ103 aggreg: 6.9%; CBFb-RUNX1 inh: -18.3%; HPGD inh: -17.5%; ALDH1A1 inh: 28.2µM*

Results for COc1cc(CNc2ccc3[nH]c(=O)[nH]c3c2)cc(Br)c1OCC(=O)NC(C)(C)C ?
KDM4E inh: -9.6%; HttQ103 aggreg: inconclusive; CBFb-RUNX1 inh: -29.8%; HPGD inh: inconclusive; ALDH1A1 inh: 0.316µM*

How did CCOC(=O)N1CCN(S(=O)(=O)c2cccc3nonc23)CC1 do in these assays?
HTT ATP protect: -12.1%; KDM4E inh: 0.8%; HttQ103 aggreg: -2.1%; CBFb-RUNX1 inh: 3.9%; HPGD inh: 1.4%; ALDH1A1 inh: inconclusive

Results for CCOc1ccc(OCC)c(NC(=O)CN2CCN(c3cccc(C)c3)CC2)c1 ?
HTT ATP protect: 12.7%[10 µM]; KDM4E inh: inconclusive; HttQ103 aggreg: 11.7%; CBFb-RUNX1 inh: -13.2%; HPGD inh: -0.4%; ALDH1A1 inh: inconclusive

Results for CC1CCCC(NC(=O)COC(=O)Cc2ccc(Br)cc2)C1C (stereo not given) ?
HTT ATP protect: -4.8%; KDM4E inh: 5.9%; HttQ103 aggreg: 6.9%; CBFb-RUNX1 inh: 20.0%; ALDH1A1 inh: 6.8%

How did O=C1CC(N(CCc2ccccc2)C(=S)Nc2ccccc2)C(=O)N1c1ccc(Br)cc1 (stereo not given) do in these assays?
HTT ATP protect: 5.5%[10 µM]; KDM4E inh: -6.0%; HttQ103 aggreg: inconclusive; CBFb-RUNX1 inh: -2.7%; HPGD inh: -15.5%; ALDH1A1 inh: inconclusive

Results for CNc1nc(-c2ccc3c(c2)CCN3C(=O)c2ccccc2C)cs1 ?
KDM4E inh: -13.3%; CBFb-RUNX1 inh: -12.9%; ALDH1A1 inh: 12.6µM*

Results for O=C(O)c1cc(-c2ccc(/C=N/NC(=S)Nc3ccccc3)o2)ccc1Cl ?
HTT ATP protect: 16.6%; KDM4E inh: inconclusive; HttQ103 aggreg: 17.9%[9.22 µM]; CBFb-RUNX1 inh: -23.4%; ALDH1A1 inh: inconclusive

How did COc1ccc(NC(=O)CCN2C(=O)[C@@H]3[C@H](C2=O)[C@H]2C=C[C@@H]3C2)cc1 do in these assays?
HTT ATP protect: -12.0%[10 µM]; KDM4E inh: 5.0%; HttQ103 aggreg: 5.1%[9.22 µM]; CBFb-RUNX1 inh: 8.9%

What do the screens show for `CCCCn1c(SCC(=O)c2ccccc2)nc2c1c(=O)[nH]c(=O)n2C`?
HTT ATP protect: -5.0%[10 µM]; KDM4E inh: -2.3%; HttQ103 aggreg: -15.5%; CBFb-RUNX1 inh: -1.0%; HPGD inh: -2.2%; ALDH1A1 inh: inconclusive

Results for CNC(=O)CSc1nnc(-c2ccco2)n1-c1ccccc1OC ?
HTT ATP protect: -20.0%[10 µM]; KDM4E inh: -3.2%; HttQ103 aggreg: 3.1%; CBFb-RUNX1 inh: 1.2%; HPGD inh: -5.4%; ALDH1A1 inh: 20µM*

Results for CCOc1cc([C@@H]2C[C@H]3CN(c4ccccc4)C(=O)[C@]34CCCN24)ccc1OC ?
HTT ATP protect: -161.3%; KDM4E inh: -26.8%; HttQ103 aggreg: 7.08µM*; CBFb-RUNX1 inh: 13.9%; ALDH1A1 inh: -14.8%

Results for Cc1cc(N2CCC(C)CC2)c(F)cc1[N+](=O)[O-] ?
HTT ATP protect: -14.2%[10 µM]; KDM4E inh: 5.8%; HttQ103 aggreg: 18.0%; CBFb-RUNX1 inh: 9.9%; HPGD inh: -15.2%; ALDH1A1 inh: 10µM*

How did O=C(Nc1cc(C(F)(F)F)ccc1N1CCCCC1)c1cccc([N+](=O)[O-])c1 do in these assays?
HTT ATP protect: -25.1%; KDM4E inh: -3.4%; HttQ103 aggreg: -11.1%; CBFb-RUNX1 inh: -0.3%; ALDH1A1 inh: 2.4%

What do the screens show for `CC1CN(C(=O)c2ccc(C(=O)c3ccccc3)cc2)CC(C)O1` (stereo not given)?
HTT ATP protect: -18.8%; KDM4E inh: -5.7%; HttQ103 aggreg: -15.1%; CBFb-RUNX1 inh: 4.5%; HPGD inh: 14.1µM*; ALDH1A1 inh: inconclusive

What do the screens show for `COc1cc(C(=O)O)c2ccccc2n1`?
HTT ATP protect: -6.0%[10 µM]; KDM4E inh: -11.7%; HttQ103 aggreg: 0.9%[9.22 µM]; CBFb-RUNX1 inh: 6.4%; ALDH1A1 inh: 2.7%

How did N#CC1=C(SCC(=O)c2ccccc2)NC2=C(C(=O)CCC2)C1c1ccco1 (stereo not given) do in these assays?
HTT ATP protect: -111.4%; KDM4E inh: inconclusive; HttQ103 aggreg: 11.2µM*; CBFb-RUNX1 inh: 2.9%; HPGD inh: inconclusive; ALDH1A1 inh: 8.91µM*

Results for COc1ccc(C2c3c(ncn(CCN4CCOCC4)c3=N)Oc3ccc4ccccc4c32)cc1OC (stereo not given) ?
HTT ATP protect: -40.8%; KDM4E inh: -2.5%; HttQ103 aggreg: 12.5%; CBFb-RUNX1 inh: -7.2%; HPGD inh: -1.2%; ALDH1A1 inh: 5.2%

What do the screens show for `O=C(Nc1ccc(N2CCOCC2)c(S(=O)(=O)Nc2ccc(Cl)cc2)c1)c1cnccn1`?
HTT ATP protect: 1.8%[10 µM]; KDM4E inh: -2.9%; HttQ103 aggreg: -14.8%[9.22 µM]; CBFb-RUNX1 inh: -8.9%; ALDH1A1 inh: 2µM*

Results for COc1ccc(S(=O)(=O)NCC2CCCN(C(=O)c3cccs3)C2)cc1 (stereo not given) ?
HTT ATP protect: 24.4%[10 µM]; KDM4E inh: -5.0%; HttQ103 aggreg: inconclusive; CBFb-RUNX1 inh: 0.6%; ALDH1A1 inh: 1.12µM*

What do the screens show for `O=C(c1ccccc1)c1c(O)nc(-c2ccccc2)n(-c2ccccc2)c1=O`?
HTT ATP protect: 37.1%[10 µM]; KDM4E inh: 10.6%; HttQ103 aggreg: inconclusive; CBFb-RUNX1 inh: -3.3%; HPGD inh: -15.1%; ALDH1A1 inh: 6.2%

How did O=C(C1CC1)N1CCN(c2ccc([N+](=O)[O-])cc2-n2cccc2)CC1 do in these assays?
HTT ATP protect: 11.6%[10 µM]; KDM4E inh: 7.0%; HttQ103 aggreg: -4.5%[9.22 µM]; CBFb-RUNX1 inh: -14.0%

Results for O=C(O)c1ccccc1C(c1ccc(O)cc1)c1ccc(O)cc1 ?
HTT ATP protect: -13.2%; CBFb-RUNX1 inh: 11.1%[21.7 µM]; HPGD inh: 2.5%; ALDH1A1 inh: 28.2µM*

What do the screens show for `O=C(CSc1n[nH]c(-c2cccnc2)n1)Nc1ccccc1`?
HTT ATP protect: 4.2%[10 µM]; KDM4E inh: 9.3%; HttQ103 aggreg: -13.3%; CBFb-RUNX1 inh: 19.2%; HPGD inh: 10µM*; ALDH1A1 inh: 1.4%

How did Cc1nn(-c2ccccc2)c2c1C(=O)N(c1ccccc1)C(=O)C(C)(C)C2 do in these assays?
HTT ATP protect: -7.0%; KDM4E inh: -1.7%; HttQ103 aggreg: -0.6%; CBFb-RUNX1 inh: -2.1%; HPGD inh: -20.5%; ALDH1A1 inh: 12.6µM*

High-throughput results as filed in PubChem.
